Source: PubChem BioAssay (EPA / NIEHS)
Inconclusive results are not listed. Activity calls are given as the source filed them. How the source made its calls: active means hit-call score of the fitted dose curve at least 0.9, where 1 is the maximum; inconclusive means response in the unintended direction; inactive means score below 0.9.

What follows are compounds tested against Oxysterols receptor LXR-alpha (Homo sapiens) (UniProt Q13133) (assay: ATG_LXRa_TRANS: Attagene TRANS-FACTORIAL HepG2 Assay for human Liver X Receptor alpha (LXRa) (AID 2282980)). Details: HepG2 Attagene TRANS reporter, LXRa transactivation.
Chain of Oxysterols receptor LXR-alpha (Homo sapiens) (Q13133 whole entry, looked up): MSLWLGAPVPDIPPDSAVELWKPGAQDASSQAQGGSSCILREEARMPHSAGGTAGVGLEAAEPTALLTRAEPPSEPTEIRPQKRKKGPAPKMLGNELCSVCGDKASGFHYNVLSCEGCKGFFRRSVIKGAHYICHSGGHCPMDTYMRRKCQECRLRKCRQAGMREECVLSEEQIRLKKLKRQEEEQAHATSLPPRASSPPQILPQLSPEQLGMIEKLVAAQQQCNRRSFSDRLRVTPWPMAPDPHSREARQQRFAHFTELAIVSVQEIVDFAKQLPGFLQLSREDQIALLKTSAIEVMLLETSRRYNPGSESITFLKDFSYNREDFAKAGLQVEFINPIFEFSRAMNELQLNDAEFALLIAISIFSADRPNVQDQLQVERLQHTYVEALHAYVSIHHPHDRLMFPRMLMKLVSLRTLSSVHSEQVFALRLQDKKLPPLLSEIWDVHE
Protocol: ATG_TRANS is a cell-based, multiplexed-readout assay that uses HepG2, a human liver cell line, with measurements taken at 24 hours after chemical dosing in a 24-well plate.ATG_LXRa_TRANS is one of 30 assay component(s) measured or calculated from the ATG_TRANS assay. It is designed to make measurements of mRNA induction, a form of inducible reporter, as detected with fluorescence intensity signals by Reverse transcription polymerase chain reaction (RT-PCR) and Capillary electrophoresis technology.Data from the assay component ATG_LXRa_TRANS was analyzed into 1 assay endpoint. This assay endpoint, ATG_LXRa_TRANS, was analyzed in the positive analysis fitting direction relative to DMSO as the negative control and baseline of activity. Using a type of inducible reporter, measures of mRNA for gain-of-signal activity can be used to understand the reporter gene at the transcription factor-level as they relate to the gene NR1H3. Furthermore, this assay endpoint can be referred to as a primary readout, because this assay has produced multiple assay endpoints where this one serves a reporter gene function. To generalize the intended target to other relatable targets, this assay endpoint is annotated to the nuclear receptor intended target family, where the subfamily is non-steroidal.
Human liver HepG2 cells are transiently transfected with multiple reporter transcription units (MRTUs) in 6-well plates using FuGene 6 reagent (Roche; 3 ml FuGene/1 mg DNA). The MRTU constructs are regulated by a cis-regulating element (promoter). […] A major difference between the CIS and TRANS system is that in CIS activities of endogenous TFs are measured, whereas the TRANS assay evaluates changes in activities of exogenous, chimeric NR-Gal4 proteins. […] At the end of 24 hour incubation, total RNA was isolated using TriZol reagent (Invitrogen). The isolated RNA is then reverse-transcribed using oligo(dT) primer and Mo-MLV reverse transcriptase (Invitrogen) with DNAse I (Ambion) treatment for 30 min. The one-tenth of the produced cDNA was amplified by PCR using Taq DNA polymerase (Invitrogen) and two reporter sequence-specific primers. The PCR products were fluorescently labeled by primer extension with 6-arboxyfluorescein (6-FAM) 5'-labeled reporter sequence-specific primer (2 min at 95 C, 20 s at 68 C and 10 min at 72 C) and these products were digested with 5U of HpaI (New England Biolabs) for 2h at 37 C. The fragments were purified using Qiaquick PCR columns (Qiagen), analyzed on an ABI 3130xL genetic analyzer (Applied Biosystems) with peak positions identified by using a set of X-rhodamine (ROX)-labeled MapMarker1000 molecular weight standards (BioVentures). The raw capillary electrophoresis data was processed using Attagraph software (Attagene).

Question: For CC1=CC[C@H]2C[C@@H]1C2(C)C, which outcome is on record?
Answer: Its outcome is “inactive”.

Question: For O=[N+]([O-])C1(Br)COCOC1, which outcome is on record?
Answer: The outcome was “inactive”.

Question: Which outcome does the source give for CC1(C)O[C@@H]2C[C@H]3[C@@H]4C[C@H](F)C5=CC(=O)C=C[C@]5(C)[C@@]4(F)[C@@H](O)C[C@]3(C)[C@]2(C(=O)CO)O1 here?
Answer: Its outcome is “inactive”.

Question: Which outcome does the source give for CC(=O)c1ccc[nH]1 here?
Answer: The outcome was “inactive”.

Question: How did the outcome turn out when CCCCCCCC[N+](C)(CCCCCCCC)CCCCCCCC was run?
Answer: Its outcome is “inactive”.

Question: How did the outcome turn out when CCCCCCCCCCCCCCCC[n+]1ccccc1 was run?
Answer: Its outcome is “inactive”.

Question: Which outcome does the source give for CC1=NN(c2cc(S(=O)(=O)O)ccc2Cl)C(=O)C1N=Nc1ccccc1 (stereo not given) here?
Answer: The outcome was “inactive”.

Question: CC(C)CC(O)Cc1ccccc1 (stereo not given) was tested. Which outcome did it give?
Answer: The outcome was “inactive”.

Question: How did the outcome turn out when C(=CC=Nc1ccccc1)C=CNc1ccccc1 was run?
Answer: Its outcome is “inactive”.

Question: CCCCCCCCCCCCCCCC[N+](C)(C)CC was tested. Which outcome did it give?
Answer: Its outcome is “inactive”.

Question: How did the outcome turn out when O=C1CCCCCCCCCCCCCCCO1 was run?
Answer: The outcome was “inactive”.

Question: With CCOC(F)(F)C(F)(F)C(F)(F)C(F)(F)F as the compound, how does the outcome read?
Answer: The outcome was “inactive”.

Question: O=C(c1ccc(O)cc1)c1ccc(O)cc1O was tested. Which outcome did it give?
Answer: Its outcome is “inactive”.

Question: With CCN(Cc1cccc(S(=O)(=O)O)c1)c1ccc(C(=C2C=CC(=[N+](CC)Cc3cccc(S(=O)(=O)[O-])c3)C=C2)c2ccccc2)cc1 as the compound, how does the outcome read?
Answer: The outcome was “inactive”.

Question: For O=C1c2ccccc2C(=O)C1c1nc2ccccc2c(Br)c1O, which outcome is on record?
Answer: Its outcome is “inactive”.

Question: Which outcome does the source give for CC(C)(C)c1ccc(N)cc1 here?
Answer: Its outcome is “inactive”.

Question: How did the outcome turn out when Cc1ccc(N/N=c2\c(=O)cc/c(=N/Nc3ccc(S(=O)(=O)O)cc3)c2=O)c(C)c1 was run?
Answer: The outcome was “inactive”.

Question: Cc1cccc(N(C)C(=S)Oc2ccc3ccccc3c2)c1 was tested. Which outcome did it give?
Answer: Its outcome is “inactive”.

Question: For Nc1ccc(Oc2ccc(N)c(N)c2)cc1, which outcome is on record?
Answer: The outcome was “inactive”.

Question: CC(=O)OC(C)C was tested. Which outcome did it give?
Answer: The outcome was “inactive”.

Question: How did the outcome turn out when C=CCOCC(O)CCl (stereo not given) was run?
Answer: Its outcome is “inactive”.

Question: How did the outcome turn out when COc1ccc(-c2coc3cc(O)ccc3c2=O)cc1 was run?
Answer: The outcome was “inactive”.

Question: Which outcome does the source give for CCCCC(CC)COC(=O)c1ccccc1O (stereo not given) here?
Answer: The outcome was “inactive”.

Question: Which outcome does the source give for O=C(O)CCCC[C@@H]1SC[C@@H]2NC(=O)N[C@@H]21 here?
Answer: The outcome was “inactive”.

Question: With CN1C(=O)N(C)C(O)C1O (stereo not given) as the compound, how does the outcome read?
Answer: Its outcome is “inactive”.

Question: For CC(=O)[C@@]1(O)CC[C@H]2[C@@H]3C[C@H](C)C4=CC(=O)C=C[C@]4(C)[C@@]3(F)[C@@H](O)C[C@@]21C, which outcome is on record?
Answer: The outcome was “inactive”.

Question: Which outcome does the source give for CCOC(=O)CC(C(C)=O)C(C)=O here?
Answer: The outcome was “inactive”.

Question: Which outcome does the source give for CC(C)c1ccc(C#N)cc1 here?
Answer: Its outcome is “inactive”.

Question: With CCCCCCCC/C=C\CCCCCCCC(=O)O as the compound, how does the outcome read?
Answer: Its outcome is “inactive”.

Question: O=S(=O)(O)c1ccccc1C=Cc1ccc(-c2ccc(C=Cc3ccccc3S(=O)(=O)O)cc2)cc1 was tested. Which outcome did it give?
Answer: Its outcome is “inactive”.

Question: With c1ccc2c(c1)ccc1cc3c(ccc4ccccc43)cc12 as the compound, how does the outcome read?
Answer: Its outcome is “inactive”.

Question: For CCCCNc1ccc(NCCCC)c2c1C(=O)c1ccccc1C2=O, which outcome is on record?
Answer: The outcome was “inactive”.

Question: CCCCCCCCCCC=CC#N was tested. Which outcome did it give?
Answer: Its outcome is “inactive”.

Question: For O=c1cc(-c2ccccc2)oc2ccccc12, which outcome is on record?
Answer: The outcome was “inactive”.

Question: Cc1cnc(NC(=O)C2=C(O)c3ccccc3S(=O)(=O)N2C)s1 was tested. Which outcome did it give?
Answer: The outcome was “inactive”.

Question: Which outcome does the source give for Oc1ccc(Cl)cc1Cc1cc(Cl)ccc1O here?
Answer: The outcome was “inactive”.

Question: Which outcome does the source give for CCCCCCC(O)CO (stereo not given) here?
Answer: The outcome was “inactive”.

Question: For C1CN(SSN2CCOCC2)CCO1, which outcome is on record?
Answer: Its outcome is “inactive”.

Question: How did the outcome turn out when Nc1ccc2cc3ccccc3cc2c1 was run?
Answer: Its outcome is “inactive”.

Question: With CC=CC(=O)N(CC)c1ccccc1C as the compound, how does the outcome read?
Answer: The outcome was “inactive”.
